Source: the supplement of paper PMC11577813, “Eurasian spruce bark beetle detects lanierone using a highly expressed specialist odorant receptor, present in several functional sensillum types” (BMC Biology, 2024)
± gives the standard deviation of the averaged measurements.

Legend:
[1] = test system: (+)-isopinocamphone A-neuron OSN class; test: net action potential response of A-neuron (blank-subtracted) (spikes/s (Hz)); higher = stronger excitation; settings: 10 µg on filter paper; neuron: A neuron (large spike amplitude)
In short: (§1)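 Spikes were counted in AutoSpike for the large-amplitude A-neuron or the small-amplitude B-neuron, using 0.5 s windows across 1–4 sensilla. Responses were reported as spikes/s after subtraction of the pre-stimulus count and of the blank, averaged across sensilla. The recordings came from one fixed antenna of live lab-reared adult Ips typographus via tungsten electrodes under a humidified, charcoal-filtered airstream of 1.8 L/min, with each compound given as 10 μg in paraffin oil on filter paper in a pipette, pulsed for 0.5 s at 0.3 L/min.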

[2] = test system: (+)-trans-4-thujanol A-neuron OSN class; test: as above; settings: 10 µg on filter paper; neuron: A neuron (large spike amplitude)
In short: as §1

[3] = test system: (5S,7S)-trans-conophthorin A-neuron OSN class; test: as above; settings: 10 µg on filter paper; neuron: A neuron (large spike amplitude)
In short: as §1

[4] = test system: myrcene A-neuron OSN class; test: as above; settings: 10 µg on filter paper; neuron: A neuron (large spike amplitude)
In short: as §1

[5] = test system: p-cymene A-neuron OSN class; test: as above; settings: 10 µg on filter paper; neuron: A neuron (large spike amplitude)
In short: as §1

[6] = test system: lanierone-responsive B-neuron OSN class (ItypOR36); test: net action potential response of lanierone B-neuron (blank-subtracted) (spikes/s (Hz)); higher = stronger excitation; settings: 10 µg on filter paper, neuron: B neuron (small spike amplitude)
In short: as §1

[7] = test system: ipsdienol A-neuron OSN class; test: net action potential response of A-neuron (blank-subtracted) (spikes/s (Hz)); higher = stronger excitation; settings: 10 µg on filter paper; neuron: A neuron (large spike amplitude)
In short: as §1

[8] = co-localized A-neuron class: (4S)-cis-verbenol
[9] = co-localized A-neuron class: (5S,7S)-trans-conophthorin
[10] = co-localized A-neuron class: (+)-isopinocamphone
[11] = co-localized A-neuron class: (+)-trans-4-thujanol
[12] = co-localized A-neuron class: ipsdienol
[13] = co-localized A-neuron class: myrcene
[14] = co-localized A-neuron class: p-cymene

Row | SMILES | net action potential response [1] | net action potential response [2] | net action potential response [3] | net action potential response [4] | net action potential response [5] | net action potential response [6, 8] | net action potential response [6, 9] | net action potential response [6, 10] | net action potential response [6, 11] | net action potential response [6, 12] | net action potential response [6, 13] | net action potential response [6, 14] | net action potential response [7]
1 | CC(=O)CC/C=C(\C)CCC=C(C)C [Geranylacetone] | 2 ± 2 | 1 ± 4.8 | 4.67 ± 7 | -2 | 3 ± 4.2 | -2 ± 2 | -2 ± 2 | -1.33 ± 4.2 | 0 ± 4.3 | -3.33 ± 5.8 | -2 | 0 ± 2.8 | 
2 | CC1=CCC2CC1C2(C)C (stereo not drawn) [(-)-α-Pinene] | 4 ± 3.5 | -0.5 ± 1.9 | 2.67 ± 3.1 | 2 | 5.33 ± 6.4 | -6 ± 4 | -1.33 ± 2.3 | 2 ± 2 | 0 ± 5.7 | -1.33 ± 4.2 | 2 | -5.33 ± 4.6 | 1.33 ± 2.3
3 | C=C1CCC2(C(C)C)CC12 (racemic) [(±)-Sabinene] | 0.667 ± 3.1 | 6.5 ± 5.5 | 0.667 ± 3.1 | 34 | 1.33 ± 6.4 | 0.667 ± 6.4 | -1.33 ± 1.1 | -1.33 ± 2.3 | 0.5 ± 1.9 | 1.33 ± 9.2 | -4 | -4 ± 5.3 | 
4 | CCC/C=C/CO | -1.33 ± 4.2 | 0 ± 1.6 | -0.667 ± 6.4 | -2 | 1.33 ± 1.1 | 0.667 ± 6.4 | 4.67 ± 3.1 | -0.667 ± 6.1 | 4 ± 2.8 | 2 ± 5.3 | 2 | 2 ± 2.8 | 
5 | CC(C)[C@@]12CC[C@@](C)(O)[C@@H]1C2 [(+)-trans-4-Thujanol] | 11.3 ± 16 | 133 ± 37 | -1 ± 1.1 | -4 | 37.3 ± 13 | -3.33 ± 4.2 | 0 ± 5.9 | 0.667 ± 1.1 | -6.5 ± 5.5 | -0.667 ± 2.3 | 2 | -1.33 ± 3.1 | 
6 | CCC/C=C/C=O [(E)-hex-2-enal] | -3.33 ± 2.3 | 1 ± 5.8 | 4.67 ± 4.2 | 2 | 3 ± 1.4 |  |  |  |  |  |  |  | -0.667 ± 1.1
7 | CC(C)=CCC/C(C)=C/C=O [Citral (E/Z mix)] | 0.667 ± 5 | 0.5 ± 1.9 | 2 ± 7.2 | 2 | -2 ± 2 |  |  |  |  |  |  |  | 
8 | CC(=O)OCc1ccccc1 [Benzyl acetate] | 4 ± 3.5 | 0 ± 2.8 | 1.33 ± 4.2 | -4 | 0 ± 4 | 2.67 ± 6.4 | 2 ± 5.3 | 3.33 ± 6.1 | -0.5 ± 1.9 | -6.67 ± 3.1 | 0 | 0.667 ± 4.2 | 
9 | C[C@]12CCC[C@](C)(OC1)O2 (racemic) [(±)-Frontalin] | 2 ± 5.3 | 1 ± 3.5 | 96 ± 57 | -8 | 1.33 ± 1.1 |  |  |  |  |  |  |  | 
10 | C[C@H]1C(=O)C[C@H]2C[C@@H]1C2(C)C [(-)-Pinocamphone] | 119 ± 57 | -0.5 ± 1.9 | 2 ± 2 | 0 | 3.33 ± 3.1 |  |  |  |  |  |  |  | 
11 | CC(=O)OCCc1ccccc1 [2-Phenethyl acetate] | 0.667 ± 3.1 | 2.5 ± 4.1 | 2 ± 2 | 8 | -1.33 ± 4.6 |  |  |  |  |  |  |  | -3.33 ± 4.2
12 | c1ccc2c(c1)CCO2 [2,3-Dihydrobenzofuran] | 2 ± 2 | -1.5 ± 1.9 | 1.33 ± 3.1 | -6 | 6.67 ± 5.8 |  |  |  |  |  |  |  | 4 ± 7.2
13 | CC1(C)C2CC=C(CO)C1C2 (racemic) [(±)-Myrtenol] | 1.33 ± 5 | 1.5 ± 2.5 | -1 ± 3.5 | 2 | 1.33 ± 3.1 |  |  |  |  |  |  |  | 
14 | CCCCCCO [1-Hexanol] | 18.7 ± 22 | 7 ± 5 | 6 ± 18 | 4 | 5.33 ± 1.1 | -0.667 ± 3.1 | 0.5 ± 3.4 | -1.33 ± 1.1 | 0 ± 1.6 | 2 ± 2 | -6 | -2.67 ± 6.1 | 
15 | C=CC(=C)C[C@@H](O)CC(C)C (racemic) [(±)-Ipsenol] | -1.33 ± 5 | 2 ± 2.8 | -1.33 ± 6.1 | -2 | -4 |  |  |  |  |  |  |  | 19.3 ± 15
16 | CCCCCC=O [Hexanal] | 4.67 ± 3.1 | 0.5 ± 4.4 | 2.67 ± 7.6 | 4 | 2 ± 3.5 | 0.667 ± 3.1 | -0.667 ± 1.1 | -1.33 ± 9 | -3 ± 2.6 | -3.33 ± 4.2 | 2 | 3.33 ± 4.6 | 

Row | SMILES | net action potential response [1] | net action potential response [2] | net action potential response [3] | net action potential response [4] | net action potential response [5] | net action potential response [6, 8] | net action potential response [6, 9] | net action potential response [6, 10] | net action potential response [6, 11] | net action potential response [6, 12] | net action potential response [6, 13] | net action potential response [6, 14] | net action potential response [7]
17 | CC(C)CCO [3-Methyl-1-butanol] | 2 ± 2 | 11 ± 11 | 3.33 ± 3.1 | -2 | 7.33 ± 6.1 |  |  |  |  |  |  |  | 
18 | CC[C@H]1O[C@]2(C)CCC[C@H]1O2 (racemic) [(±)-exo-Brevicomin] | -0.667 ± 4.2 | 2.5 ± 2.5 | 173 ± 40 | 6 | 0 ± 2 |  |  |  |  |  |  |  | 
19 | C=C1CCC2CC1C2(C)C (stereo not drawn) [(-)-β-Pinene] | 8 ± 7.2 | 1 ± 1.1 | 2 ± 6 | 18 | 0.667 ± 4.6 | -0.667 ± 7.6 | 3.33 ± 3.1 | -3.33 ± 4.6 | -3 ± 4.2 | 0 ± 6 | -8 | 0 ± 7.2 | 
20 | CCC1CCC2(CCCO2)O1 (racemic) [(±)-Chalcogran] | -3.33 ± 1.1 | 9 ± 10 | 175 ± 15 | 2 | 0.667 ± 3.1 | -1.33 ± 5.8 | -4 ± 5.3 | -1.33 ± 2.3 | -1.5 ± 3.4 | -0.667 ± 1.1 | -8 | -2.67 ± 2.3 | 
21 | Cc1ccc(C(C)C)cc1 [p-Cymene] | -0.667 ± 2.3 | 0.5 ± 5.3 | 3.5 ± 3.4 | 0 | 146 ± 65 |  |  |  |  |  |  |  | 
22 | C=C1[C@@H]2CC[C@@H](C2)C1(C)C (racemic) [(±)-Camphene] | -2 ± 2 | 1.5 ± 1 | -2.67 ± 3.1 | 0 | -3 ± 1.4 |  |  |  |  |  |  |  | 0 ± 2
23 | CC(=O)c1ccccc1 [Acetophenone] | 2.67 ± 4.2 | 2 ± 2.8 | 2 ± 2 | -2 | 4.67 ± 7.6 |  |  |  |  |  |  |  | 
24 | C=CCc1ccc(OC)c(OC)c1 [Eugenol methyl ether] | -0.667 ± 5.8 | 0 ± 1.6 | 4 ± 2.3 | 0 | 4.67 ± 5 |  |  |  |  |  |  |  | 
25 | CC(=O)OCCC(C)C [3-Methylbutyl acetate] | 4.67 ± 4.2 | 3.33 ± 3.1 | -2.67 ± 4.6 | 10 | 6.67 ± 5 | -8 ± 5.3 | 1.33 ± 2.3 | 3.33 ± 3.1 | 0 ± 5.3 | 2 | -6 | -2 ± 3.5 | 
26 | C=CC(=C)CC(O)C=C(C)C (racemic) [(±)-Ipsdienol] | -4.67 ± 1.1 | -1.5 ± 1.9 | -2.5 ± 1.9 | 40 | -1.33 ± 4.2 | 2.67 ± 15 | -0.5 ± 3.4 | -2.67 ± 4.2 | 0 ± 1.6 | -4.67 ± 10 | -4 | -0.667 ± 1.1 | 
27 | CCc1ccc(O)c(OC)c1 [4-Ethylguaiacol] | -1.33 ± 2.3 | 1 ± 1.1 | 3.33 ± 4.2 | 4 | 0.667 ± 2.3 |  |  |  |  |  |  |  | 
28 | C=CC(=C)CCC=C(C)C [Myrcene] | -2 ± 2 | 0.5 ± 3 | 2 ± 10 | 128 | 3.33 ± 2.3 | 7.33 ± 7.6 | 0 ± 6 | 1.33 ± 9 | 2.5 ± 6.6 | 2.67 ± 4.2 | -6 | -2.67 ± 4.6 | 
29 | CC1=CCC(=C(C)C)CC1 [Terpinolene] | 3.33 ± 5.8 | 0.5 ± 5.5 | 4 ± 6.9 | 2 | 20 ± 16 | 4.67 ± 6.4 | 2 ± 2 | -4 ± 2 | -3 ± 3.8 | 2 ± 5.3 | -8 | 0.667 ± 2.3 | 
30 | CC1=CC(=O)[C@@H]2C[C@H]1C2(C)C [(-)-Verbenone] | 0.667 ± 1.1 | 1 ± 4.8 | -5 ± 4.8 | -6 | -0.667 ± 3.1 |  |  |  |  |  |  |  | 
31 | C=Cc1ccccc1 [Styrene] | 5.33 ± 6.1 | 8.5 ± 18 | 6 ± 7.2 | -2 | 18.7 ± 15 |  |  |  |  |  |  |  | 
32 | CC1=CCC(C(C)C)=CC1 [γ-Terpinene] | -0.667 ± 3.1 | -1 ± 4.2 | 3 ± 4.8 | 6 | 117 ± 49 |  |  |  |  |  |  |  | 2 ± 8.7
